This is an account of results in PubChem BioAssay AID488969 (Vanderbilt High Throughput Screening Facility, 2010).

Over roughly 110,000 compounds, “z-score” has its median near -0.1; the highest 2% begin near 2. This excerpt belongs to a sample that is enriched for the highest values. The source made the active and inactive calls.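 How the source made its calls: active means z-score in the third read window above 3 or below -3; inactive means the rest.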

The target of the test is Metabotropic glutamate receptor 8 (Rattus norvegicus) (UniProt P70579). The experiment in a line: rat mGluR8 modulators via GIRK flux, primary screen, cell-based, thallium flux, HTS (AID 488969). Conditions: HEK293 rat mGluR8, GIRK (G protein-gated inwardly rectifying potassium channel) thallium flux, FluoZin2; at 10 µM; stronger effect = higher value; submaximal glutamate (EC20) added with thallium.
Metabotropic glutamate receptor 8 (Rattus norvegicus), sequence (P70579 whole entry, looked up): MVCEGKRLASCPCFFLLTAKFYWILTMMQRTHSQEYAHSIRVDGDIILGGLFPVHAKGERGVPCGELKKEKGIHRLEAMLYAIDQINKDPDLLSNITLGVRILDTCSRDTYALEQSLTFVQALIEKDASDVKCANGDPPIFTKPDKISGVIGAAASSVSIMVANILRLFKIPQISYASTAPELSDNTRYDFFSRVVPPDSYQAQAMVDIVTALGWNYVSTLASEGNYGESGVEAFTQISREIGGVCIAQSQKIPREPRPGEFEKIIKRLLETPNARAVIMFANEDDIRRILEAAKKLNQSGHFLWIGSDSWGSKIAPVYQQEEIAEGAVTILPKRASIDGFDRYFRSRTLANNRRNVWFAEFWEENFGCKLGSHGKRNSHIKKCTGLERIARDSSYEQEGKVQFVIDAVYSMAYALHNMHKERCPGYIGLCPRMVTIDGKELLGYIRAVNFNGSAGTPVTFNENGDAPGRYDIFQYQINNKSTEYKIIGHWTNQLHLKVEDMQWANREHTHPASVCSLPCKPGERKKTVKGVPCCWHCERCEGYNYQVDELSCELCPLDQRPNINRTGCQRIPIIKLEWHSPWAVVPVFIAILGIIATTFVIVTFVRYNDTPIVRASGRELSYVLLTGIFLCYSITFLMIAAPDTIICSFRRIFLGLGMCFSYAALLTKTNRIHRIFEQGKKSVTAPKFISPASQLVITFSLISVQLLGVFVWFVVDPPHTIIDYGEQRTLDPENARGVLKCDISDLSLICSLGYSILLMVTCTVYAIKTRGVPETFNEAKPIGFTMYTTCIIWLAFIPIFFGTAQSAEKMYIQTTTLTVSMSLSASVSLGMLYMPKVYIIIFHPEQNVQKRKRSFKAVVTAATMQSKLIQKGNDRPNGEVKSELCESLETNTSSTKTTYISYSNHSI
`COc1ccc(CCNC(=O)c2c(-c3ccccc3Cl)noc2C)cc1` registered a z-score of 0.099. To `COCCC(=O)NC12CC3CC(CC(C3)C1)C2` belongs -0.301; to `COc1cccc2sc(Nc3nnc(-c4cccs4)o3)nc12`, 17.4 (active).

Turning to `C=C(C)C1CC=C(C)/C(=N/NC(=O)COc2cccc(C)c2)C1` (configuration not stated), the z-score is 8.9 (active). Under `O=C(NC(=S)Nc1ccc(N2CCCCC2)c(Cl)c1)c1cccs1` stands 8.72 (active); under `COc1ccc(S(=O)(=O)n2ccc(C)n2)cc1C`, -0.988; under `O=C(O)CCC(=O)NC1CCCCCCC1`, 3.34 (active). To `CCOC(=O)c1sc(C)c(C(=O)NCC(C)(C)CN(C)C)c1N` belongs 0.753. Under `CC(C)(C)C(=O)NC(=S)N1CCCC1` stands -0.128; under `CN(NC(=O)Nc1ccc(Cl)cc1)c1ncc(C(F)(F)F)cc1Cl`, 0.137; under `CN1CCN(C(=O)NC2CCCCC2)CC1`, -0.173. Molecule `Cc1ccccc1C(=O)NC(=S)Nc1ccc(Oc2ccc(Cl)cc2)cc1` gave a z-score of 2.74. On to `O=C(CCN1C(=O)COc2ccccc21)NCCCN1CCc2ccccc2C1`, for which the z-score is 7.6 (active).

Molecule `COc1nc(-c2ccccc2)cc(-c2ccc(OC)c(OC)c2)n1` yielded a z-score of -0.612. Under `Cn1cccc1/C=N/n1c(-c2ccc(Cl)cc2Cl)n[nH]c1=S` stands 2.46; under `Cc1cc(C(=O)COC(=O)Cc2n[nH]c(=O)c3ccccc23)c(C)n1-c1ccc2c(c1)OCCO2`, -0.104. Under `O=C(Nn1cnnc1)c1cc2cc(Br)ccc2oc1=O` stands 4.37 (active). In turn, `O=C(NCCN1CCOCC1)C1CCC(=O)N1Cc1ccc(F)cc1` (configuration not stated) registered a z-score of 0.194. To `C=CCn1c(SCCOC)nc2c1c(=O)[nH]c(=O)n2C` belongs -0.444; to `C=C1c2cc(C)ccc2NC(=O)N1c1ccc(C)cc1`, -0.68; to `CC(C)C1Cc2c(sc(NC(=S)NC(=O)c3ccccc3)c2C#N)CO1` (configuration not stated), -0.13. In turn, `CC1CCCCC1NC(=O)Cn1nnc(-c2ccc(Cl)cc2)n1` (configuration not stated) displayed a z-score of 0.119. In the case of `CCOC(=O)C1=C(NC(=S)NC(=O)c2ccccc2)c2ccccc2CC1(C)C`, the z-score is 5.58 (active). Molecule `Clc1ccc(/C=N/Nc2nn[nH]n2)cc1` gave a z-score of -1.27. With `Cc1ccc2c(Cl)cc(Cl)c(OCC(=O)Nc3cc(C)on3)c2n1`, the z-score came to 0.0628. `COC(=O)c1nnn(CC(=O)Nc2cc(Cl)ccc2C)c1C(=O)OC` had a z-score of -0.484. Molecule `Cc1ccc(C(=O)NCCNc2ccc(Cl)cc2[N+](=O)[O-])o1` gave a z-score of -0.083. With `S=c1[nH]nc(-c2ccc3ccccc3n2)n1-c1ccccc1`, the z-score was 0.119. Regarding `O=C(Nc1ccc(F)cc1)NC1CCCCC1`, the z-score is 0.532.

In turn, `O=C(OC(C(=O)NC1CCCCC1)c1ccccc1)c1ccco1` (configuration not stated) came in with a z-score of -0.0658. Molecule `CN(C)CCSc1nc(-c2ccccc2)nc2c1COC(C)(C)C2` showed a z-score of -0.143. Turning to `CC(C)CCNC(=O)C(C)N(C(=O)Cn1nnc(-c2ccc(F)cc2)n1)C1CCCC1` (configuration not stated), the z-score was 2.82. Regarding `Cc1ccc(-n2nnnc2SCC(=O)NCCC2=CCCCC2)c(C)c1`, the z-score is 0.08. To `CCOC(=O)CNS(=O)(=O)c1ccc(C(=O)O)cc1` belongs 0.207; to `O=S(=O)(NCc1cccnc1)c1cccc2cccnc12`, -0.0796. On to `CC(=O)c1cccc(NC(=S)NC(=O)c2cccc(Cl)c2)c1`, for which the z-score is 8.71 (active). With `S=C(NCc1ccncc1)Nc1cccc(Cl)c1`, the z-score is -0.135. Under `CCOC(=O)c1ccc(N2C(=O)CC(N3CCC(O)(c4ccc(Cl)cc4)CC3)C2=O)cc1` (configuration not stated) stands 0.433; under `CS(=O)(=O)Nc1ccccc1Oc1ccccc1`, 0.607; under `CS(=O)(=O)N1CCN(c2ccc(NC(=O)c3cccnc3Cl)cc2)CC1`, 0.393. Turning to `CC(C)(C)C1CCC2(CC1)C(Nc1cccc(C(F)(F)F)c1)=NC(=S)N2CC#N` (configuration not stated), the z-score was determined as 2.58.

With `Fc1ccc2nc(Nc3nc4c(F)cc(F)cc4s3)sc2c1`, the z-score is 6.16 (active). To `Cc1ccc(CNC(=O)COC(=O)CSc2cc(C)c(Br)cc2C)cc1` belongs 0.22; to `CCCC1S/C(=N/N=C/c2ccc(C)cc2)N(Cc2ccc(OC)cc2)C1=O` (configuration not stated), 0.151. The molecule `O=C(Nc1cccc(Cl)c1)Nc1nnc(-c2ccncc2)s1` returned a z-score of -0.194. To `O=c1cc(CSc2nnc(-c3ccccc3)o2)c2ccccc2[nH]1` belongs 0.487; to `O=C(CCNC(=O)Cn1ccc2ccccc2c1=O)NCCc1ccccc1Cl`, -0.0359; to `Cc1ccc(N2C(=O)C3CC(c4ccccc4)=C4C5C=CC(C6C(=O)N(c7ccc(C)cc7)C(=O)C56)C4C3C2=O)cc1` (configuration not stated), -0.0459. Under `CCCCn1c(SCC(=O)Nc2cc(C)on2)nnc1-c1cccnc1` stands 2.11. To `CCn1cc(/C=N/NS(=O)(=O)c2ccc(C)cc2)c(C)n1` belongs -0.045; to `Cc1cc(C(=O)OCC(=O)NC(C)(C)C)c2ccccc2n1`, -0.284. The molecule `CC(Nc1ccc(Br)cc1)C(=O)N/N=C/c1ccccc1OCc1ccccc1` (configuration not stated) had a z-score of -0.283.

In turn, `N#C/C(=C/c1ccc(N2CCCC2)c([N+](=O)[O-])c1)c1nc2ccccc2[nH]1` showed a z-score of 0.0678. `CCCN=CC1=C(O)CC(c2ccccc2)CC1=O` (configuration not stated) yielded a z-score of -0.493. For the molecule `O=C(CCCOc1ccccc1)Nc1ccc2c(c1)OCCO2`, the z-score was 0.0498.

`O=C(CCC(=O)Nc1ccccc1)NNC(=O)C(c1ccccc1)c1ccccc1` had a z-score of 0.336. As to `COC(=O)c1[nH]c2ccc(C)cc2c1NC(=O)CCN1CCN(Cc2ccc3c(c2)OCO3)CC1`, the z-score is 9.23 (active). `COc1ccc(OC(C)C(=O)Nc2ccccc2C(F)(F)F)cc1` (configuration not stated) had a z-score of -0.114. Under `O=C(O)c1ccccc1SC1CC(=O)N(C2CCCCC2)C1=O` (configuration not stated) stands -0.0935; under `CC(C)COP(=O)(c1ccc(N(C)C)cc1)C(Nc1ccccc1)c1ccccc1` (configuration not stated), -0.803. To `COc1cc(CNc2ccc(CNc3ncn[nH]3)cc2)ccc1OCc1ccccc1` belongs -0.026.

Molecule `CCS(=O)(=O)n1nc(-c2ccccc2)nc1NCc1ccco1` returned a z-score of 2.2. Consider `O=c1c(-c2ccco2)[n+]([O-])c2ccccc2n1OCc1ccccn1`, for which the z-score stood at -0.153. Regarding `CC(C)OC(=O)c1c(N)n(CCCN2CCOCC2)c2nc3ccccc3nc12`, the z-score was -0.444. Turning to `CCCc1cc(=O)[nH]c(SCCOC(=O)c2ccccc2)n1`, the z-score was -0.349. To `O=C(NNc1nc2ccccc2nc1C(F)(F)F)c1ccccc1` belongs 2.44; to `CCCn1nnc(NC(=O)COc2ccc(C3CCCCC3)cc2)n1`, 2.04.

On to `CC1CCN(c2cc(N)c(Cl)cc2[N+](=O)[O-])CC1`, for which the z-score is -0.475. For the molecule `C/C(=N\NC(=O)C(=O)Nc1cccc(C(F)(F)F)c1)c1ccc(Cl)s1`, the z-score was 0.376.

In the case of `O=C(CN1C(=O)c2cccc3cccc1c23)NCc1ccc2c(c1)OCO2`, the z-score was -0.178. To `CCOC(=O)CN(C(=O)c1ccccc1)c1ccccc1C` belongs -0.114.

On to `O=c1c2ccccc2nc(CSc2ncnc3nc[nH]c23)n1-c1cccc(C(F)(F)F)c1`, for which the z-score was -0.256. Regarding `CC(=O)Oc1c(C(=O)c2nnc(C)o2)c(=O)n(Cc2ccccc2)c2ccccc12`, the z-score came to 2.07. To `CCOC(=O)c1[nH]c(C)c(C(=O)NC2CCCCCC2)c1C` belongs 0.781; to `COc1ccccc1N1CCN(C(CNC(=O)c2ccco2)c2cccnc2)CC1` (configuration not stated), 1.2; to `COc1cc2c(C(=O)N3CCN(C4CCCCC4)CC3)cn(CC(C)C)c(=O)c2cc1OC`, 2.68.

In turn, `CCCCNC(=S)N(C)/N=C/c1ccc(OCC(=O)Nc2c(C)cc(C)cc2C)c(OC)c1` registered a z-score of 0.00502. With `COc1cc2c(cc1NC(=O)c1cccc(Br)c1)CCCC2`, the z-score stood at 0.201.

The molecule `CCc1nc(SCC(=O)Nc2c(C)nn(C)c2C)c2cnn(-c3ccccc3)c2n1` showed a z-score of -0.873. Under `CCN(CC)S(=O)(=O)c1csc(C(=O)NC2CCCCC2)c1` stands 0.101. Under `O=C1c2ccccc2NC(c2cn[nH]c2-c2ccccc2)N1O` (configuration not stated) stands -0.0761; under `Cc1ccc(OCCCNC2CCCC2)cc1`, -0.0441. `COc1ccc(S(=O)(=O)CCc2nnc(NC(=O)c3cccs3)s2)cc1` displayed a z-score of -0.075. To `COC(=O)C1(S(=O)(=O)c2cc(Br)cc3c2N(C(C)=O)CC3)CC1` belongs -0.117; to `CCC(=O)c1ccc(N2CCCC2)c(F)c1`, 0.0378. To `Cc1ccc(S(=O)(=O)N2CCOCC2)c2nsnc12` belongs -0.358; to `COc1cc(C(=O)NCc2cn3ccsc3n2)cc(OC)c1OC`, -0.0269.

As to `CC(=O)N1CCC(=NNc2ccc(S(=O)(=O)N3CCOCC3)cc2[N+](=O)[O-])CC1`, the z-score is 0.476.

Consider `C=CCSc1nc2sc3c(c2c(=O)n1CC)CCc1ccccc1-3`, for which the z-score was 2.62. For the molecule `CCOC(=O)c1ccc(N/C=C2/CCCC(C)C2=O)cc1` (configuration not stated), the z-score is 0.315. On to `COc1ccc(NC(=O)CCCn2c(=S)[nH]c3ccccc3c2=O)cc1`, for which the z-score was -0.514.

`COCCN(C(=O)COc1ccccc1)c1nnc(-c2cccnc2)s1` had a z-score of -0.132.

In turn, `CCc1cc(C(=O)OC)c(NC(=O)CCC(=O)O)s1` displayed a z-score of -0.105. `Cn1nc(C(=O)NCc2ccccn2)c2ccccc2c1=O` had a z-score of -0.406. Under `CC(=O)NC1(c2nnnn2CCOC(=O)Nc2ccc(Cl)cc2)CCCCC1` stands 0.0804.

For the molecule `Cc1cccc2c(=O)cc(C)n(Cc3ccccc3)c12`, the z-score was -0.148. The molecule `O=C1NC(=O)C(=C2CCCCCC2)S1` yielded a z-score of 0.367. Take `O=C(CSc1nnc(Cc2ccccc2)n1-c1ccc(F)cc1)N1CCOCC1`: the z-score is 0.477. Under `C=CCN1C(=O)/C(=C2/Sc3ccccc3N2CCCS(=O)(=O)O)SC1=S` stands -0.352.

In the case of `Cc1cccc(/C=c2\s/c(=C\C(=O)C(C)(C)C)[nH]c2=O)c1`, the z-score is 9.35 (active). Under `Cn1c(-c2ccc(C(C)(C)C)cc2)n[nH]c1=S` stands 1.92; under `Cc1ccccc1NC(=S)NCc1cccn1C`, -0.488. To `CC1CC(C)CN(C(=O)c2cc(-c3ccccn3)nc3ccccc23)C1` (configuration not stated) belongs -1.27; to `COc1ccc(NC(=O)Nc2nnc(-c3ccccc3SCc3ccccc3)s2)cc1`, -0.158; to `CC1Cc2ccccc2N1C(=O)CCNS(=O)(=O)c1cccc2nsnc12` (configuration not stated), 0.906. Consider `Cc1ccc(NC(=S)N2CCOCC2)cc1`, for which the z-score was -0.0267.

In turn, `Cc1ccsc1/C=C(\C#N)C(=O)NCc1ccco1` gave a z-score of -0.0871. To `COc1cc(OC)cc(C(=O)NNC(=O)NC2CCCCC2)c1` belongs -0.0486; to `O=C(CCCCCn1c(=S)[nH]c2ccccc2c1=O)N1CCOCC1`, -0.155; to `O=C(Cn1cncc1-c1ccc([N+](=O)[O-])cc1)Nc1cccc2ccccc12`, -0.199.

Turning to `OC(CN1C2=NCCCN2c2ccccc21)c1ccc(Cl)cc1` (configuration not stated), the z-score was 0.782.

`COc1ccc2cc(C(=O)OC(C)C)sc(=O)c2c1OC`: the z-score was -0.229. As for `Cc1ccc(-c2c(C)sc(NC(=O)C3C4CCC(O4)C3C(=O)O)c2C(=O)OC(C)C)cc1` (configuration not stated), the z-score is 4.99 (active). Under `COc1ccccc1NC(=O)c1cccc(NC(=O)c2ccco2)c1` stands -0.669; under `COc1ccc(C(OC(=O)c2cccs2)C(=O)NCC2CCCO2)cc1` (configuration not stated), 8.22 (active). Under `CCSC1=N/C(=C\c2ccc(OC)cc2)C(=O)N1` stands -0.286; under `CCOC(=O)c1cn(-c2ccccc2CO)c2c(F)c(F)c(F)cc2c1=O`, -0.237.
